# Laboratory results taken from PubChem BioAssay (Tox21).
# Values joined by “and” are separate entries in the source; they are usually repeats but may differ in a detail not shown here. Equal entries are not always repeated. Some compounds were tested as several samples or in several runs, with calls that do not always agree. Active and inactive are the calls of the source. A call without a number means that no potency is given here. Unless noted, the call rests on the fitted dose curve; in most records, active means well fitted curve in the direction sought with a large enough effect in the repeat runs; inconclusive means weak or mixed curves; inactive means no such curve, though single readings can be large; an effect the other way counts as inactive or inconclusive.
# Assays:
# [1] = qHTS assay to identify small molecule antagonists of the thyroid receptor (TR) signaling pathway - cell viability counter screen (AID 743064); further: nearly all actives have a fitted effect of over 50% in size; further: potency means the concentration at half of the fitted maximal effect
# Outline: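 Fluorescence from CellTiter-Fluor, added after 23.5 h exposure at 37 °C, reported viability of GH3.TRE-Luc cells co-treated with compound and 1 nM T3. Measured in the same wells as the luciferase TR readout.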
# [2] = qHTS assay to identify small molecule antagonists of the thyroid receptor (TR) signaling pathway (AID 743065); further: nearly all actives have a fitted effect of over 55% in size; further: potency means the concentration at half of the fitted maximal effect
# Outline: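 Antagonism measured as loss of luciferase signal in GH3 cells stably carrying a TRE-luciferase reporter, co-treated with compound and T3 (1 nM final) for 23.5 h at 37 C. Viability was read in the same well by CellTiter-Fluor.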
# [3] = system: thyroid hormone receptor (rat, GH3 cells); experiment: qHTS assay to identify small molecule agonists of the thyroid receptor (TR) signaling pathway (AID 743066; calls by dose curve)
# [4] = target: Estrogen receptor (Homo sapiens) (UniProt P03372); experiment: qHTS assay to identify small molecule antagonists of the estrogen receptor alpha (ER-alpha) signaling pathway (AID 743069; active means well fitted curve in the direction sought with a large enough effect in the signal ratio in the repeat runs, not every such curve was filed as active; inconclusive means weak or mixed curves, or effect the other way; inactive means no such curve, though single readings can be large or run the other way; the % refers to the signal ratio; further: potency means the concentration at half of the fitted maximal effect)
# Outline: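 Fluorescence intensity from a beta-lactamase FRET substrate served as the read-out. Cells: HEK293 with stably integrated ER-alpha-UAS-bla reporter. Agonist 17beta-estradiol was co-added with compounds; incubation 18 hr at 37C, substrate 2 hr at room temperature.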
# [5] = qHTS assay to identify small molecule antagonists of the estrogen receptor alpha (ER-alpha) signaling pathway - cell viability counter screen (AID 743074; calls by dose curve; further: nearly all actives have a fitted effect of over 45% in size; further: potency means the concentration at half of the fitted maximal effect)
# [6] = target: Estrogen receptor (Homo sapiens) (UniProt P03372); experiment: qHTS assay to identify small molecule agonists of the estrogen receptor alpha (ER-alpha) signaling pathway (AID 743075; calls by dose curve; further: potency means the concentration at half of the fitted maximal effect)
# Aromatase (Homo sapiens) = Aromatase (Homo sapiens) (UniProt P11511); experiment: qHTS assay to identify aromatase inhibitors (AID 743083); further: nearly all actives have a fitted effect of over 55% in size; further: potency means the concentration at half of the fitted maximal effect
# [7] = qHTS assay to identify aromatase inhibitors - cell viability counter screen (AID 743084);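 further: cells stimulated with testosterone during compound exposure; nearly all actives have a fitted effect of over 55% in size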; further: potency means the concentration at half of the fitted maximal effect
# [8] = target: Aryl hydrocarbon receptor (Homo sapiens) (UniProt P35869); experiment: qHTS assay to identify small molecule that activate the aryl hydrocarbon receptor (AhR) signaling pathway (AID 743085); further: nearly all actives have a fitted effect of over 15% in size; further: potency means the concentration at half of the fitted maximal effect;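 on activation: HG2L7.5c1 human HepG2 liver cells with stably integrated DRE-driven firefly reporter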
# Outline: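 Cell line HG2L7.5c1 (human hepatoma, 20× DRE-luc). Plated, 5 h 37C, compound/DMSO added, 24 h 37C. CellTiter-Fluor 30 min 37C → fluorescence; then ONE-Glo 30 min RT → luminescence.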
# [9] = qHTS assay for small molecule agonists of the antioxidant response element (ARE) signaling pathway - cell viability counter screen (AID 743203; calls by dose curve; further: nearly all actives have a fitted effect of over 55% in size; further: potency means the concentration at half of the fitted maximal effect)
# Outline: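 ATP content via CellTiter-Glo luminescence served as the viability measure. Cells: ARE-bla HepG2, 2,000 per well. Exposure: 16 hrs, 37C/5% CO2.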
# [10] = target: Estrogen receptor (Homo sapiens) (UniProt P03372); experiment: qHTS assay to identify small molecule agonists of the estrogen receptor alpha (ER-alpha) signaling pathway using the BG1 cell line (AID 743079); conditions: BG1Luc4E2 cells, ERE-luciferase agonist, 22 h; activation: at 70.3 µM (top of the series); further: nearly all actives have a fitted effect of over 20% in size; further: potency means the concentration at half of the fitted maximal effect
# [11] = qHTS assay to identify small molecule antagonists of the estrogen receptor alpha (ER-alpha) signaling pathway using the BG1 cell line (AID 743080; calls by dose curve;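 further: BG1 cells stimulated with 17beta-estradiol alongside compound; nearly all actives have a fitted effect of over 25% in size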)
# Outline: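 Luminescence from a 4×ERE-luciferase reporter in BG1-Luc-4E2 cells served as read-out. Cells, pre-cultured 5 days in stripped-serum phenol-red-free medium, were exposed to compound with 17beta-estradiol co-stimulation for 21.5 h at 37 C.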
# [12] = qHTS assay to identify small molecule antagonists of the estrogen receptor alpha (ER-alpha) signaling pathway using the BG1 cell line - cell viability counter screen (AID 743081);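 further: compound given together with 17beta-estradiol as the ER stimulus; nearly all actives have a fitted effect of over 45% in size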; further: potency means the concentration at half of the fitted maximal effect
# [13] = target: Peroxisome proliferator-activated receptor gamma (Homo sapiens) (UniProt P37231); experiment: qHTS assay to identify small molecule agonists of the peroxisome proliferator-activated receptor gamma (PPARg) signaling pathway (AID 743094; active means well fitted activation curve with a large enough effect in the signal ratio in the repeat runs, not every such curve was filed as active; inconclusive means weak or mixed curves, or effect the other way; inactive means no such curve, though single readings can be large or run the other way; the % refers to the signal ratio)
# Outline: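 Agonism was assessed in a beta-lactamase reporter system, HEK293H cells with a stably integrated UAS-bla construct under PPARg control; the 17 h treatment at 37C preceded a 1 h room-temperature FRET substrate read.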
# [14] = qHTS assay for small molecule activators of the heat shock response signaling pathway - cell viability counter screen (AID 743209); further: nearly all actives have a fitted effect of over 50% in size; further: potency means the concentration at half of the fitted maximal effect
# Outline: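 Compounds dissolved in DMSO were added to overnight-plated HSE-bla HeLa cells and left 5 h at 37 C. Cell viability was quantified by luminescence using CellTiter-Glo.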
# [15] = qHTS assay for small molecule activators of the heat shock response signaling pathway (AID 743210; active means well fitted activation curve with a large enough effect in the signal ratio in the repeat runs, with a control signal flat, not every such curve was filed as active; inconclusive means weak or mixed curves; the % refers to the signal ratio;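 further: HeLa cells with beta-lactamase reporter driven by heat shock elements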)
# Outline: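 Fluorescence from a cleaved B/G FRET substrate (2.5 h, room temp) reports HSE-driven beta-lactamase in HeLa cells treated 5 h at 37 C with DMSO-dissolved compounds.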
# [16] = qHTS assay to identify small molecule that activate the aryl hydrocarbon receptor (AhR) signaling pathway - cell viability counter screen (AID 743086); further: nearly all actives have a fitted effect of over 45% in size; further: potency means the concentration at half of the fitted maximal effect
# Outline: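 Cytotoxicity counter screen: CellTiter-Fluor signal (30 min, 37 C) in 4000 HepG2 cells/well carrying the DRE-luciferase reporter, following 24 h compound exposure at 37 C.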
# [17] = qHTS assay to identify small molecule antagonists of the peroxisome proliferator-activated receptor gamma (PPARg) signaling pathway - cell viability counter screen (AID 743194); conditions: Potency: co-treated with 50 nM rosiglitazone unless noted; further: nearly all actives have a fitted effect of over 55% in size
# Outline: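 Viability was measured as CellTiter-Glo luminescence in GeneBLAzer PPARg UAS-bla HEK293H cells. These cells had been exposed 17 h at 37 C to compounds together with rosiglitazone at 50 nM final, with the beta-lactamase readout taken in the same wells.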
# [18] = target: Peroxisome proliferator-activated receptor gamma (Homo sapiens) (UniProt P37231); experiment: qHTS assay to identify small molecule antagonists of the peroxisome proliferator-activated receptor gamma (PPARg) signaling pathway (AID 743191; calls by dose curve; further: nearly all actives have a fitted effect of over 30% in size; further: potency means the concentration at half of the fitted maximal effect)
# Outline: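 Beta-lactamase reporter under UAS control in HEK293H PPARg-bla cells; compound treatment 17 h at 37C. Read-out: fluorescence intensity after 1 h room-temperature incubation with LiveBLAzer B/G FRET substrate.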
# [19] = qHTS assay for small molecule agonists of the antioxidant response element (ARE) signaling pathway (AID 743202; active means well fitted activation curve with a large enough effect in the signal ratio in the repeat runs, not every such curve was filed as active; inconclusive means weak or mixed curves, or effect the other way; inactive means no such curve, though single readings can be large or run the other way; the % refers to the signal ratio; further: potency means the concentration at half of the fitted maximal effect)
# Outline: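 Beta-lactamase reporter activity, read as fluorescence intensity, reflects ARE/Nrf2 pathway induction in HepG2 cells after 16 h compound exposure at 37 C; substrate loading was 2 h at room temperature.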
# Peroxisome proliferator-activated receptor gamma (Homo sapiens), sequence (P37231 whole entry, looked up): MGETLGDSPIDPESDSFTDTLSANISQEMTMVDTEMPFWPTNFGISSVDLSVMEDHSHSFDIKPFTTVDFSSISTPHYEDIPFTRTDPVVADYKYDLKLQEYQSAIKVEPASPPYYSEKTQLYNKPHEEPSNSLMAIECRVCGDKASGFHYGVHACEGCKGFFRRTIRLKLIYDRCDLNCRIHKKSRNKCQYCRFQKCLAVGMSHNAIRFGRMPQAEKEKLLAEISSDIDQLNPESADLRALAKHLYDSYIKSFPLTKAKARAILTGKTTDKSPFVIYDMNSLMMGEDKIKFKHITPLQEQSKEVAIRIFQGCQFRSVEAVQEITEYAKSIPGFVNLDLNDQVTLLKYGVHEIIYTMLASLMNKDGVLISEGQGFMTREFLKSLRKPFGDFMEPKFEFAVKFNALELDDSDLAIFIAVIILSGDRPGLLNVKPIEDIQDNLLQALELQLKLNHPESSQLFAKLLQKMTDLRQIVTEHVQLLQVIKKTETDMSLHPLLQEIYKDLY
# Estrogen receptor (Homo sapiens), sequence (P03372 whole entry, looked up): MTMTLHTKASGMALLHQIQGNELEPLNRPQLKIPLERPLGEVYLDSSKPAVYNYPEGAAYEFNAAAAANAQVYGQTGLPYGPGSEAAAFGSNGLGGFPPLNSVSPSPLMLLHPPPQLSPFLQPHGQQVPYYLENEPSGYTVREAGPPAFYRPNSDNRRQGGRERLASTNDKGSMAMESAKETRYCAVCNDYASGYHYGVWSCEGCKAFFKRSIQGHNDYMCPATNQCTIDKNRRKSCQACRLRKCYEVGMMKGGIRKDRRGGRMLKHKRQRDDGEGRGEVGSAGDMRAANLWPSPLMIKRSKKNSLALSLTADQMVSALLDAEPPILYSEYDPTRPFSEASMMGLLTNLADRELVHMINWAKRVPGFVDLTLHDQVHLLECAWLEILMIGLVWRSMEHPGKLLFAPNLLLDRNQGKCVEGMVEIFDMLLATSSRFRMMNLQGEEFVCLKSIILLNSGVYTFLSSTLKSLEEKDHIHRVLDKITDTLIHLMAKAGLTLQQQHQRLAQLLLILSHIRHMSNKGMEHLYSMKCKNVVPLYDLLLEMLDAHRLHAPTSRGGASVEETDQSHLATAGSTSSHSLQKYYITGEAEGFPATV
# Aromatase (Homo sapiens), sequence (P11511 whole entry, looked up): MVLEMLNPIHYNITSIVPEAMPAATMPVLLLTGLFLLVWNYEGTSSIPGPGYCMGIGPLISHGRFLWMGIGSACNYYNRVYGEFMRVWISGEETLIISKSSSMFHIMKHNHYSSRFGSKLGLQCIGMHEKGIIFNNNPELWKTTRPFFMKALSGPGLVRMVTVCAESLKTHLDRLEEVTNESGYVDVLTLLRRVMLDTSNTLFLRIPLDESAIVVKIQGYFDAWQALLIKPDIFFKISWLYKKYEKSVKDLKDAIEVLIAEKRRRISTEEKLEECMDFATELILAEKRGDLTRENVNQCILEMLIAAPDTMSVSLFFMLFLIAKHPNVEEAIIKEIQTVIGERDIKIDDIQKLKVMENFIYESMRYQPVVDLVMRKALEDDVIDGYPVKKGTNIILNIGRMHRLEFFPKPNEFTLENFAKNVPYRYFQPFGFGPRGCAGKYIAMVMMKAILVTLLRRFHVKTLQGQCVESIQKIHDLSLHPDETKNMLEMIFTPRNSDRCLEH
# Aryl hydrocarbon receptor (Homo sapiens), sequence (P35869 whole entry, looked up): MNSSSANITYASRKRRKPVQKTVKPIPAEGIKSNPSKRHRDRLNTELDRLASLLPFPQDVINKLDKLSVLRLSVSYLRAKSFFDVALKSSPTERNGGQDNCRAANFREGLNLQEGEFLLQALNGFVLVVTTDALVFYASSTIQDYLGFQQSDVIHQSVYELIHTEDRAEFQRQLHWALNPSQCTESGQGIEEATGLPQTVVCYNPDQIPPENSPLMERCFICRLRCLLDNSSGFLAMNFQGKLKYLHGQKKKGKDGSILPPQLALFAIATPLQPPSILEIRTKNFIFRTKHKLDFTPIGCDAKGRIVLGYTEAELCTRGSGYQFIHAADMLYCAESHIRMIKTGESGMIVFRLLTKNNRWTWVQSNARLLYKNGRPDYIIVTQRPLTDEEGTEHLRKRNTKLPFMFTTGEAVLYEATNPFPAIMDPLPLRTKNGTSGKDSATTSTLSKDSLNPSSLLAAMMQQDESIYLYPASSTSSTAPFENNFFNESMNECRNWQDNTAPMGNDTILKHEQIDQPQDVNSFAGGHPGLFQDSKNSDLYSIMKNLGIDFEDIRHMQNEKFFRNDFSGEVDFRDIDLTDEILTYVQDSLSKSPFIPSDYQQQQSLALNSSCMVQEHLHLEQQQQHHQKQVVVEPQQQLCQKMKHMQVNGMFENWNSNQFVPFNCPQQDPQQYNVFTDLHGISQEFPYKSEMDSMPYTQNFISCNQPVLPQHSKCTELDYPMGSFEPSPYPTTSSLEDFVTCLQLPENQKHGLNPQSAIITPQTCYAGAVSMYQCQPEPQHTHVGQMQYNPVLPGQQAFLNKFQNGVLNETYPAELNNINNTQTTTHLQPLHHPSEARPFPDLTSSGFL
Compound,Potency [1],Potency [2],Potency [3],Potency [4],Potency [5],Potency [6],Potency (Aromatase (Homo sapiens)),Potency [7],Potency [8],Potency [9],Potency [10],Potency [11],Potency [12],Potency [13],Potency [14],Potency [15],Potency [16],Potency [17],Potency [18],Potency [19]
CCC[CH2][Sn]([CH2]CCC)([O]C(C)=O)[O]C(C)=O,19.5 µM (active),3.89 µM (active),inactive,31.2 µM [inconclusive] (active),inactive,inactive,15.5 µM (active),13.8 µM (active),inactive,6.17 µM (active),,,,,,,,,,
CC(C)c1c(CN(C)C(C)Cc2ccccc2)n(C)n(-c2ccccc2)c1=O (stereo unspecified),inactive,11.4 µM (active),inactive,inactive,inactive,inactive,inactive,inactive,inactive,inactive,inactive,inactive,inactive,inactive,inactive,inactive,,,,
CC(C)(C)c1ccc(OP(=O)(Oc2ccccc2)Oc2ccccc2)cc1,27.5 µM (active),27.5 µM (active),inactive,,inactive,inactive,inactive,inactive,inactive,inactive,,inactive,inactive,inactive,,inactive,,,,
Cc1nn(-c2cc(NS(C)(=O)=O)c(Cl)cc2Cl)c(=O)n1C(F)F,inactive,inactive,inactive,,inactive,,inactive,inactive,inactive,inactive,,,inactive,,inactive,inactive,inactive,inactive,,
CCC1COC(Cn2cncn2)(c2ccc(Cl)cc2Cl)O1 (stereo unspecified),inactive,inactive,inactive,,inactive,inactive,24.3 µM (active),inactive,,inactive,inactive,,inactive,inactive,inactive,inactive,inactive,inactive,inactive,
C[C@]12C/C(=C/O)C(=O)C[C@@H]1CC[C@@H]1[C@@H]2CC[C@@]2(C)[C@H]1CC[C@]2(C)O,inactive and 61.7 µM (active),29.8 µM (active) and 55 µM (active),inactive,,inactive,674 nM [inconclusive] (active) and 783 nM [inconclusive] (active),inactive,inactive,inactive,inactive,211 nM (active) and 97.8 nM (active),inactive,inactive,,inactive,,,inactive,,5.96 µM (active)
CC(C)NCC(O)c1ccccc1Cl (stereo unspecified),inactive,inactive,inactive,,inactive,inactive,inactive,inactive,inactive,inactive,inactive,inactive,inactive,inactive,inactive,inactive,,inactive,inactive,inactive
NC(=O)C(Cl)Cl,inactive,inactive,inactive,,inactive,,inactive,inactive,inactive,inactive,,,inactive,,inactive,inactive,inactive,inactive,inactive,inactive
CCCCC(CC)COC(=O)OOC(C)(C)C (stereo unspecified),inactive,inactive,inactive,,inactive,,inactive,inactive,inactive,inactive,,,inactive,inactive,49 µM (active),,inactive,inactive,,inactive
Brc1cccc(-c2ccccc2)c1,inactive,inactive,inactive,,inactive,inactive,inactive,inactive,inactive,inactive,,inactive,inactive,,inactive,inactive,inactive,inactive,,inactive
CCC1(CC)C(=O)N=C(O)NC1=O,inactive,inactive,inactive,,inactive,inactive,inactive,inactive,inactive,inactive,inactive,inactive,inactive,,inactive,inactive,inactive,inactive,inactive,
CNN,inactive,inactive,inactive,,inactive,,inactive,inactive,inactive,inactive,,,inactive,inactive,inactive,inactive,inactive,inactive,inactive,inactive
Cc1ccc(C)c2ccccc12,inactive,inactive,inactive,,inactive,,inactive,inactive,inactive,inactive,,,inactive,,inactive,inactive,inactive,,,inactive
CNC(=O)Oc1cc(C)cc(C(C)C)c1,inactive,inactive,inactive,,inactive,inactive,inactive,inactive,inactive,inactive,inactive,inactive,inactive,inactive,inactive,inactive,inactive,,,
N#Cc1sc2c(=O)c3ccccc3c(=O)c=2sc1C#N,24.3 µM (active),24.3 µM (active),inactive,,54.9 µM (active),,2.17 µM (active),4.33 µM (active),1.93 µM (active),8.63 µM (active),,,27.3 µM (active),inactive,1.95 µM (active),,6.86 µM (active),,12.3 µM (active),
O=[N+]([O-])c1ccc(Cl)c(Cl)c1Cl,inactive,inactive,inactive,,inactive,,inactive,inactive,inactive,inactive,inactive,inactive,inactive,,inactive,inactive,inactive,,inactive,
